# Measured values from ChEMBL document CHEMBL3988442, “University of Dundee, Small-Polar-MMV Screening Library” (2021).
# In all, about 38,000 compounds went through this assay and about 1,200 (3.2%) showed an effect of 50% or more. The median lay at about -58%. The sample as a whole holds a higher share of strong results than the screen did.
# Tested on: Plasmodium falciparum
# Test: Calibr Malaria Delayed Death Assay SOP
# Assay type: functional, organism-based
# Set-up: scale not given: in the data most compounds retested in dose-response had high values
# Settings: concentration 4.99e-06 (unit not given; other assays of the set use mol/L)
row,SMILES,Percent Effect [%]
1,O=C(O)c1nc(SCc2ccc(F)cc2)ncc1Br,-159.2
2,Cn1cc(CN2CC[C@@H]3[C@H]2CCC(=O)N3c2ccccc2)cn1.O=C(O)C(F)(F)F,-62.18
3,CCc1nc(N2CCC3(CCC(=O)N(Cc4ccncc4)C3)CC2)no1,-12.44
4,CCN1CCc2nc(N3CCOCC3)nc(NC(C)C)c2C1,12.6
5,C[C@H](NC(=O)OC(C)(C)C)c1nnc(S(=O)(=O)Cc2cccc(F)c2)o1,-198.9
6,Cc1cccc(CN2C[C@@H]3CCCO[C@@H]3[C@H](Nc3ccccn3)C2)n1,55.52
7,CC(C)[C@@H]1CN(CCOc2ccccc2)C[C@H]1NS(=O)(=O)N(C)C,40.07
8,Cc1cnn(CCNCC(O)c2ccc(F)c(F)c2)c1 (stereo unspecified),43.94
9,Cl.Cn1ncc2c1CCCC2NCc1cccc(F)c1 (stereo unspecified),10.36
10,O=S(=O)(Cc1cccc(F)c1)NCC(O)Cc1ccccc1 (stereo unspecified),-87.6
11,CN(C)[C@@H]1CCN(c2ncc(F)cn2)[C@H]1Cc1cccnc1.O=C(O)C(F)(F)F.O=C(O)C(F)(F)F,-22.18
12,COc1ccc(-c2nonc2N)cc1,-30.35
13,CC(C)CC(=O)NCCCn1cncn1,-49.15
14,Cc1nc(C)n(CC2CN(CCCOc3ccccc3)CCO2)n1 (stereo unspecified),-31.23
15,CCOCC1CN(C(=O)c2cccc(C)n2)Cc2cnn(C)c21 (stereo unspecified),-41.72
16,CSc1nccn1-c1cccc(C(=O)NCCN2CCS(=O)(=O)CC2)c1,-149.1
17,Cn1cc(CN2C[C@H]3CCC[C@@]3(COc3ccccn3)C2)cn1.O=C(O)C(F)(F)F.O=C(O)C(F)(F)F,64.46
18,COC[C@@]12CCC[C@@H]1CN(C(=O)CN(C)C)C2.O=C(O)C(F)(F)F,-5.547
19,Cc1cc(C)c(N(CC(O)CNCc2ccco2)S(C)(=O)=O)c(C)c1.O=C(O)c1ccccc1 (stereo unspecified),59.67
20,Cc1cc(=O)n(C)cc1NC(=O)Cc1cccc(F)c1,-34.19
21,Cc1ccc(CN(C)C(=O)c2n[nH]c(N)c2-c2ccccc2)o1,-66.55
22,CN(CCO)C[C@@H]1CN(C(=O)c2c(F)cccc2Cl)C[C@@H]1CO,-48.12

row,SMILES,Percent Effect [%]
1,c1ccc(COCC2CN(Cc3ccsc3)Cc3nccn3C2)nc1 (stereo unspecified),1.035
2,CCC(O)(CNCc1ncc[nH]1)c1ccc(Br)cc1 (stereo unspecified),65.85
3,O=C(O)C(F)(F)F.O=C(O)C(F)(F)F.c1cncc(OC[C@@H]2CCC[C@@]23CN(Cc2nccs2)CCO3)c1,-94.41
4,CCc1nc(N2CCC3(CC2)OCCCC3O)ncc1C (stereo unspecified),-35.89
5,Cc1nc(CN(C)C2CCN(Cc3nc4c(F)cccc4[nH]3)C2)no1 (stereo unspecified),-2.567
6,CCS(=O)(=O)N1CCC2(CCN(C(=O)c3cccs3)CC2)CC1,-4.516
7,CN1C(=O)C2(CCCN(C(=O)c3ccc(=O)n(C)n3)C2)c2ccccc21 (stereo unspecified),-36.85
8,CCCS(=O)(=O)N1CCC2(CC1)CC(Nc1ncccn1)CO2 (stereo unspecified),-70.84
9,CN1CCn2c(-c3cccc(F)c3)cnc2C12CCN(CC1CC1)CC2.O=C(O)C(F)(F)F.O=C(O)C(F)(F)F.O=C(O)C(F)(F)F,75.26
10,CN(C)[C@H]1CCCCN(Cc2cnc(NCc3ccccc3)nc2)C1,-25.46
11,CCNS(=O)(=O)c1cccc(CSC)c1,-125.2
12,Cc1ccnc(N2CCN(C[C@]3(O)CCCN4CCCC[C@@H]43)CC2)c1,7.79
13,CCc1c(C)sc2nc3n(CCN(C)C)nc(SC)n3c(=O)c12,13.06
14,O=C(C(CNCc1ccco1)c1ccccc1)N1CCOCC1 (stereo unspecified),-74.95
15,COc1cccc2c1ccn2CC(=O)Nc1nc[nH]n1,-178.4
16,O=C(C1CC1)N1CCC2(CC1)COCCN2Cc1ccc(F)cc1.O=C(O)C(F)(F)F,-44.57
17,COc1cccc(CN2CCC3(CC(Nc4ccncn4)C3)C2)c1F (stereo unspecified),-62.87
18,Cc1noc(C)c1CN1CCO[C@H]2CN(Cc3cccc(F)c3)C[C@H]21.O=C(O)C(F)(F)F.O=C(O)C(F)(F)F,-38.58
19,CN(CCc1ccccn1)Cc1nccn1Cc1ccccc1,56
20,O=c1cc(N2CCCCC2)cnn1CC(O)C(F)(F)F (stereo unspecified),-156.3
21,O=C(NCCC1CCN(CC(F)(F)F)CC1)C1CCCO1 (stereo unspecified),-133.7
22,O=C(NCCc1ccccn1)[C@@H]1CC[C@@H]2[C@@H](CCN2Cc2ccoc2)O1.O=C(O)C(F)(F)F.O=C(O)C(F)(F)F,-61.1

row,SMILES,Percent Effect [%]
1,Cc1ccc(C)c(S(=O)(=O)NCCOc2ccc3nnc(C)n3n2)c1,-6.832
2,CCn1cc(-c2n[nH]c(=O)n2-c2ccc3c(c2)OCO3)c(C)n1,-101.4
3,CCS(=O)(=O)N1CC[C@@H]2[C@H](CC1)N(Cc1cccnc1)CCS2(=O)=O.O=C(O)C(F)(F)F.O=C(O)C(F)(F)F,-78.89
4,COc1cccc(CN2CC3(CCNCC3)CCC2=O)c1OC,6.381
5,Cc1ccc(-c2cc(C(=O)NCCCc3csc(N)n3)[nH]n2)o1,18.73
6,COc1ccccc1C(=O)Nc1c(F)c(C(=O)N2CCCC2)nn1C,-139.8
7,O=C1CC(c2ccc(C(=O)O)cc2)c2c(sc3c2CCCC3)N1 (stereo unspecified),-5.696
8,COCCOCC(=O)NC1CCN(c2ccccn2)CC1,-21.4
9,Cc1ccc2c(c1)C(NC1CC1)CC21CCNCC1.Cl (stereo unspecified),82.38
10,Cc1ccc2c(c1)C1(CCNCC1)CC2NC1CC1.Cl.Cl (stereo unspecified),73.32
11,O=C(O)C1(O)CCN(c2ccc3cccc(Cl)c3n2)CC1,-181.1
12,Cc1c[nH]c(CN2CCCCC2CCn2ccnc2C)c(C)c1=O (stereo unspecified),-167.9
13,COc1ccc2c(c1)C1(CCNCC1)CC2NC1CC1.Cl.Cl (stereo unspecified),-4.171
14,CCC(NC(=O)CNC(=O)OC)c1cc(F)ccc1F (stereo unspecified),-47.96
15,CC(C)NC(=O)N1CCC2(CC(=O)N(c3cccc(F)c3)C2)C1 (stereo unspecified),-10.77
16,CN(C)[C@@H]1CCN(c2ncccn2)[C@H]1Cc1ccccc1,77.2
17,Nc1nccc(N2CCC(c3cc(Cc4ccccc4)n[nH]3)CC2)n1,35.49
18,CCc1noc(C(C)N(C)CC(=O)Nc2cccc(C)c2C)n1 (stereo unspecified),-134.7
19,N#Cc1ccc(CNC(=O)NC2CCN(CC(F)(F)F)C2)cc1 (stereo unspecified),-80.57
20,O=C(NCc1ccco1)[C@@H]1CCO[C@@H]2CCN(c3ncccn3)C[C@H]21.O=C(O)C(F)(F)F,-31.43
21,N#Cc1ccc(OCC(O)CN2CCc3cncnc3C2)cc1 (stereo unspecified),-94.24
22,COc1ccc(CN2CC[C@@H](O)[C@@H]2Cc2cnn(C)c2)cc1.O=C(O)C(F)(F)F,-130.2

row,SMILES,Percent Effect [%]
1,Cc1cnn(C2CN(CC(=O)NCCc3cccs3)C2)c1,-35.32
2,CC(Nc1cccc(F)c1C#N)c1cccc(S(N)(=O)=O)c1 (stereo unspecified),-56.47
3,COc1ccc(-c2nc3c([nH]2)CCCNC3=O)cc1OC,-190.2
4,COc1cccn(CC(=O)N2CCC3(CCNCC3)C2)c1=O,-26.75
5,CSC1(CNC(=O)NC(C)c2ccc(F)cc2)CCOCC1 (stereo unspecified),-168.4
6,CC(O)(CNC(=O)c1cccnc1-n1cccn1)c1ccco1 (stereo unspecified),-10.35
7,Cc1noc(C)c1CN1CCO[C@H]2CN(C3CCOCC3)C[C@H]21.O=C(O)C(F)(F)F,1.266
8,Cc1ccccc1C(NC(=O)NCC1(CO)CC1)C1CC1 (stereo unspecified),-98.91
9,O=S(=O)(Cc1ccc(F)cc1)NCCc1nnc2n1CCC2,-62.4
10,CN(C[C@H]1CN2CC[C@H]1C[C@@H]2CNC(=O)c1ccco1)c1ccccc1,70.91
11,CC(C)(O)CCc1cccc(C(=O)NCc2cnn3cccnc23)c1,-126.6
12,CN1CCO[C@@H]2CN(S(=O)(=O)c3ccccc3)CC[C@@H]2C1.O=C(O)C(F)(F)F,31.75
13,CNCC(=O)N1CCCC1c1cncc(Oc2ccc(F)cc2)n1.Cl (stereo unspecified),68.33
14,CC(C)[C@@H]1CN(CCOc2ccc(Cl)cc2)C[C@H]1NS(C)(=O)=O,45.65
15,c1cncc(NCCNC2CCSCC2)c1,-16.36
16,O=C(O)C(F)(F)F.O=C(O)C(F)(F)F.c1cnc(N2CCC3(CCN(CC4CCCC4)CC3)C2)nc1,42.2
17,CN(C)C(=O)N1CCN(CCn2nc3ccccn3c2=O)CC1,-59.88
18,Cc1cc(CN2CCN(Cc3ccc(C#N)cc3F)CC2)no1,-21.87
19,CC(C)Nc1nc2c(c(N(C)C)n1)CCN(Cc1nccn1C)CC2.O=C(O)C(F)(F)F,53.11
20,O=C(Cc1cccnc1)NCCSc1ccccc1F,-31.8
21,Cc1c(C)n(-c2ccccn2)c2nc3c(c(N)c12)CCCC3,19.64
22,COc1cc(C)ccc1OCCN1CC[C@@]2(O)CCNC[C@H]2C1,-90.26

row,SMILES,Percent Effect [%]
1,CC(=O)N(c1ccc(C)cc1)c1nc(CN2CCCCC2C)cs1 (stereo unspecified),61.62
2,CNC(=O)c1cn(C)c(-c2nc3cc(NC(C)=O)ccc3n2C)c1OC,-25.75
3,O=C(c1cccc2c1OCCO2)N1CCCC(n2cccn2)C1 (stereo unspecified),-57.7
4,O=C(O)C(F)(F)F.O=C(O)C(F)(F)F.c1cncc(N2CCCC3(CCN(CCN4CCCC4)CC3)C2)c1,91.95
5,O=C(CCc1nnc2ccccn2c1=O)NCc1cccnc1,-35.93
6,N#Cc1cccc(CN2CC[C@@H]3CO[C@@H](CN4CCCC4)[C@@H]3C2)c1.O=C(O)C(F)(F)F.O=C(O)C(F)(F)F,9.568
7,CCCc1nc2c(c(C)c(C)n2Cc2ccncc2)c(N)c1CC,59.32
8,CCn1cc(CN2CCN(Cc3cc(C)cc(C)c3)C(=O)C2)cc1C#N,66.78
9,CC(=O)N1CCc2c(nc(N(C)C)nc2NCCCn2ccnc2C)C1,-154.1
10,CCn1ccnc1CN1CCCC1c1c(C)nn(C)c1OC (stereo unspecified),-32.78
11,O=C(O)C(F)(F)F.O=C(c1c[nH]cn1)N1CCC(F)(F)C2(CCN(c3ncccn3)C2)C1 (stereo unspecified),-29.78
12,Cc1cc(C)cc(S(=O)(=O)NCC2CNCCOC2)c1 (stereo unspecified),6.797
13,COCc1ncc(-c2nccn2CCS(C)(=O)=O)cn1,-109
14,COCc1nc(CNC(=O)C(C)n2ccnc2C(C)C)no1 (stereo unspecified),-17.51
15,Cc1noc(C2CCC3(CCN(C(=O)c4ccnnc4)CC3)O2)n1 (stereo unspecified),-55.26
16,O=C1CN(S(=O)(=O)CC(F)(F)F)CC(O)CN1CCCc1ccccc1 (stereo unspecified),-64.11
17,Cc1nc(C)n(CC2CCCN2CCCc2nc3ccccc3o2)n1 (stereo unspecified),-41.56
18,CN(Cc1ccccc1)CC1CC2(CO1)CN(Cc1cnn(C)c1)C2 (stereo unspecified),50.64
